Tested on: Plasmodium falciparum NF54 gametocytes
Assay: viability index relative to DMSO control (fraction); higher = less gametocyte killing
Conditions: 12.5 µM, incubation time: 72 h
In short: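 P. falciparum NF54 gametocytes of each stage (I–V), in serum-containing medium (0.50% gametocytemia, 1.25% hematocrit, 40 µl), were incubated with compound at 12.5 µM in 384-well plates for 72 hr at 37°C under low oxygen. Wells received 5 µl of 5 µM MitoTracker Red CMXRos for 20 min. Then 5 µl was moved into 40 µl of 500 nM dye in serum-free medium and imaged after 30 min (three fields). The viability index was the gametocyte particle count divided by the plate mean of DMSO wells.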

[1] = gametocyte stage: Stage I viability index
[2] = gametocyte stage: Stage II viability index
[3] = gametocyte stage: Stage III viability index
[4] = gametocyte stage: Stage IV viability index
[5] = gametocyte stage: Stage V viability index

SMILES	viability index [1]	viability index [2]	viability index [3]	viability index [4]	viability index [5]
CCOC(=O)c1c(C)n(-c2ccccc2)c2ccc(OC(=O)c3cc(OC)c(OC)c(OC)c3)cc12	1.05	0.724	0.947	0.987	1.05
COc1cccc(C2(C)Nc3ccccc3-c3nc4ccccc4n32)c1 (stereo not given)	0.113	0.0986	0.198	0.465	0.154
CN1CCN(c2ccc(Nc3c4ccccc4nc4ccccc34)cc2)CC1	0.0453	0.0029	0.0523	0.146	0.121
CCOc1ccc(CN2CCN(CC(O)COc3ccc(OCC(O)CN4CCN(Cc5ccc(OCC)cc5)CC4)cc3)CC2)cc1 (stereo not given)	0.076	0.114	0.133	0.104	0.0519
CCN1CCN(c2cc(C)c3cc(NC(=O)c4ccc(OC)c(OC)c4)ccc3n2)CC1	0.33	0.677	1.04	0.818	0.901
CC1CC(C)CN(C(=O)c2ccc(Cl)cc2Cl)C1 (stereo not given)	0.95	0.871	0.962	0.951	1.01
COc1ccccc1CNC(=O)CCn1c(=O)[nH]c2ccsc2c1=O	0.477	0.712	1	0.805	0.769
COc1ccc(CCN2CCC(CN(C)Cc3cnn(-c4ccccc4)c3)CC2)cc1	0.203	0.496	0.508	0.498	0.418
COc1ccc(-c2cc(=O)oc3c4c(ccc23)OCN(Cc2ccc(F)cc2)C4)cc1	0.0192	0.0833	0.406	0.516	0.545
O=C(Nc1cccc(-c2nc3ccccc3[nH]2)c1)c1cccc(NC(=O)c2ccco2)c1	0.424	0.771	1.01	0.857	0.868
Cc1ccc(N2C3c4ccccc4N(S(=O)(=O)c4ccc(C)cc4)C2c2ccccc2N3S(=O)(=O)c2ccc(C)cc2)cc1	0.687	0.77	0.928	0.93	0.978
CC(C)=CCN1CCC(C(=O)Nc2ccc(-c3nc4ccccc4[nH]3)cc2)CC1	0.0674	0.525	0.921	0.912	0.967
O=C(Nc1ccc(CN2CCOCC2)cc1)c1ccc(-c2ccc(Br)cc2)o1	0.141	0.543	0.926	0.787	1.16
O=C(NCc1ccco1)C1CCN(S(=O)(=O)c2ccc(Cl)cc2)CC1	0.568	0.802	1.03	0.942	1.23
Cc1cc(Nc2ccc(OCc3ccccc3)cc2)nc2cc(O)ccc12	0.332	0.199	0.468	0.487	0.481
CCN(CC)CCCNc1nc(-c2ccc(Cl)cc2)nc2ccccc12	0.693	0.751	1.01	0.903	0.956
N=c1n(CCN2CCCCC2)c2ccccc2n1CC(O)c1cccc(Br)c1 (stereo not given)	0.0133	0.056	0.133	0.267	0.341
Cc1cc(Nc2ccc(Cl)cc2)n2nc(C(F)(F)F)nc2n1	0.957	0.975	1.03	0.97	1
COc1ccc2c(c1)C1(Nc3ccccc3-c3nc4ccccc4n31)C(=O)N2 (stereo not given)	0.0265	0.00483	0.017	0.0608	0.033
CCc1c(C)c(=N)c2ccccc2n1C	0.725	1.01	1.24	0.988	0.791

SMILES	viability index [1]	viability index [2]	viability index [3]	viability index [4]	viability index [5]
CC(C)(C)c1ccc(C(=O)Nc2nc3ccccc3s2)cc1	0.787	0.834	0.813	0.812	0.736
COc1cc2c3cc1Oc1c(OC)c(OC)cc4c1C(Cc1ccc(O)c(c1)Oc1ccc(cc1)CC3N(C)CC2)N(C)CC4 (stereo not given)	0.25	0.465	0.592	0.528	0.468
CCOC(=O)c1cnc2ccc(Cl)cc2c1NCCCN(C)C	0.309	0.59	0.989	1.03	0.844
Cc1cccc(Nc2nc(N)c3ccccc3n2)c1	0.0785	0.635	0.948	0.854	0.692
CCCc1c(C)nc2ccc(Br)cc2c1O	0.777	0.706	0.893	0.965	0.753
CN(C)CCCNc1c2ccccc2nc2ccccc12	0.0663	0.0164	0.0835	0.201	0.231
O=C(Nc1ccc(N2CCCCC2)c(Cl)c1)c1ccc(Br)o1	0.673	0.726	0.762	0.787	0.978
Clc1ccc2c(N3CCCC3)ccnc2c1	0.241	0.491	0.915	0.93	1.14
Cn1c(=O)c2cc(C(=O)NCCCN3CCCCCC3)sc2c2ccccc21	1.01	0.857	0.926	0.957	0.725
COc1cccc(NC(=O)Cn2c(C)c(C#N)c3ccccc32)c1	0.0586	0.129	0.252	0.605	0.363
Clc1cc(Br)ccc1-c1ccc(CNCC2CCNCC2)o1	0.0166	0.0135	0.0099	0.0152	0.033
CCOC(=O)c1cn(CC)c2cc(N(C)CCc3ccc(OC)c(OC)c3)c(F)cc2c1=O	0.63	0.723	0.912	0.827	0.923
COc1ccc(C(=O)Nc2nonc2-c2ccc(OC)c(OC)c2)cc1Cl	0.564	0.401	0.487	0.568	0.736
COc1cc(C(=O)ON=C(N)Cc2cccc3ccccc23)cc(OC)c1OC	0.0175	0.0391	0.157	0.12	0.0909
CCN(CC)c1ccc(NC(=O)c2cccs2)cc1	0.716	0.659	0.758	0.936	1.04
COc1ccc(C(O)(CCC(C)C)C(CN2CCOCC2)c2ccc(Cl)cc2)cc1 (stereo not given)	1.2	0.843	1.12	1	0.922
CCCCNCC(O)(c1ccc(Cl)cc1)c1ccc(Cl)cc1	0.00663	0.0541	0.364	0.422	0.396
CCC(=O)Nc1nnc(Cc2ccc(OC)c(OC)c2)s1	1.02	0.965	0.901	1.08	1.38
CCc1ccc(CNCC(O)c2ccccc2)cc1 (stereo not given)	0.042	0.177	0.649	0.703	0.506
CCCCCn1c(=N)n(CC(O)COc2cccc(C)c2)c2ccccc21 (stereo not given)	0.0988	0.0949	0.32	0.459	0.221

SMILES	viability index [1]	viability index [2]	viability index [3]	viability index [4]	viability index [5]
CN(C)c1ccc(-c2nc3cc(N)ccc3[nH]2)cc1	0.0873	0.566	0.962	0.939	0.725
Cc1ccc(C)c(-c2csc(Nc3ccc(C)c(C)c3)n2)c1	0.856	0.815	0.82	0.639	0.558
COc1cc2c(cc1OC)C1=NNC(=O)C1=NC(C)(C)C2	0.00884	0.0058	0.0707	0.109	0.011
COc1ccc(C(=O)Nc2ccc3nc(N4CCCCC4)cc(C)c3c2)cc1OC	0.275	0.58	0.95	0.9	0.989
O=C(Nc1cccc(C(F)(F)F)c1)c1cc(Cl)ccc1O	0.00552	0.00676	0.0184	0.0669	0.11
FC(F)(F)c1cccc(Nc2nc3ccccc3nc2Nc2cccc(C(F)(F)F)c2)c1	0.0175	0.0233	0.0149	0.00633	0.0649
CCN(CC)CCNc1ncnc2c1[nH]c1ccc(Cl)cc12	0.0354	0.373	0.818	0.763	0.451
CCCCCC(=O)N1c2ccccc2N=C2CC(c3ccc(OC)c(OC)c3)CC(O)=C2C1c1ccc(C(F)(F)F)cc1 (stereo not given)	0.0365	0.0251	0.0919	0.219	0.429
Cc1cc(N2CCN(C3CCCC3)CC2)n2c(nc3ccccc32)c1C#N	0.833	0.875	1.15	1.02	1
CCOc1cc2c(cc1OCC)C(c1cc(OC)c(O)cc1Cl)NCC2 (stereo not given)	0.0243	0.0957	0.513	0.723	0.626
FC(F)(F)c1ccc(Nc2nnnc3ccccc23)cc1	0.604	0.736	0.921	0.72	0.868
COc1cccc(-c2nn(C)c3sc(C(=O)NCCN4CCN(c5ccccc5F)CC4)cc23)c1	0.0431	0.436	0.777	0.836	0.835
Cc1ccc(CN2CCC(C(=O)Nc3ccc(-c4cc5ccccc5[nH]4)cc3)CC2)o1	0.00663	0.313	0.43	0.422	0.396
Cc1cc(Nc2ccc(C)c(Cl)c2)n2nc(C(F)(F)F)nc2n1	0.881	1.23	0.983	1.08	0.945
CCOc1cc2c(cc1OCC)C(c1cc(Cl)ccc1O)NCC2 (stereo not given)	0.0411	0.0883	0.488	0.532	0.675
CCOc1ccc(N2C(N)=NC(N)=NC2(C)C)cc1	1.12	0.909	0.844	0.959	1.08
Cc1cc(NCCN2CCCCC2)c2ccc3ccccc3c2n1	0.0508	0.404	0.536	0.495	0.132
CC(C)(C)CC(C)(C)NCC(O)COc1ccc(Cl)cc1Cl (stereo not given)	0.0309	0.0309	0.0665	0.188	0.11
CC(C)(C)c1ccc(C(=O)Nc2c3c(nn2-c2cccc(Cl)c2)CSC3)cc1	0.469	0.508	0.825	0.747	0.701
CN(C)c1ccc(N2C(N)=NC(N)=NC2(C)C)cc1	1.05	0.931	1.04	1.05	1.21

— the supplement of paper PMC4723716
